Test results as given in the supplement of paper PMC6555819.

How the values were obtained:
Experiment in all cases: PBM binding z-score (relative to random genomic background probes); higher = stronger binding; sequences stand for … in GC…GCGATTGACAGCGTAGAATGAAGG
[1] = test system: FXR:RXRa (NR concentration 270 nM, RXRa partner concentration 90 nM)
In short: (§1)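 Scanned fluorescence from custom Agilent 4×180K protein-binding microarrays was regression-normalized. Binding z-scores use random background probes as reference. Ligand-free nuclear receptor dimers were incubated on the arrays for 1 h and detected with antibodies against each partner (one per run).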

[2] = test system: LXRa:RXRa (NR concentration 270 nM, RXRa partner concentration 90 nM)
In short: as §1

[3] = test system: LXRa homodimer (NR concentration 270 nM)
In short: as §1

[4] = test system: LXRb:RXRa (NR concentration 270 nM, RXRa partner concentration 90 nM)
In short: as §1

[5] = test system: LXRb homodimer (NR concentration 270 nM)
In short: as §1

[6] = test system: PPARa:RXRa (NR concentration 270 nM, RXRa partner concentration 90 nM)
In short: as §1

[7] = test system: PPARg:RXRa (NR concentration 180 nM, RXRa partner concentration 90 nM)
In short: as §1

[8] = test system: PPARg:RXRa 270nM:90nM, anti-RXR (NR concentration 270 nM, RXRa partner concentration 90 nM)
In short: as §1

[9] = test system: PPARg:RXRa 30nM:10nM, anti-RXR (NR concentration 30 nM, RXRa partner concentration 10 nM)
In short: as §1

[10] = test system: PPARg:RXRa 90nM:30nM, anti-RXR (NR concentration 90 nM, RXRa partner concentration 30 nM)
In short: as §1

[11] = test system: PPARg:RXRa DBDmut IVT, anti-RXR (DBD mutation: RXRa K156A/R161A, NR concentration 270 nM, RXRa partner concentration 90 nM)
In short: as §1

[12] = test system: PPARg:RXRa IVT, anti-PPARg (NR concentration 270 nM, RXRa partner concentration 90 nM)
In short: as §1

[13] = test system: PPARg DBDmut:RXRa IVT, anti-PPARg (DBD mutation: PPARg1 K132A/R137A, NR concentration 270 nM, RXRa partner concentration 90 nM)
In short: as §1

[14] = test system: PPARg DBDmut IVT, anti-PPARg (DBD mutation: PPARg1 K132A/R137A, NR concentration 270 nM)
In short: as §1

[15] = test system: PPARg homodimer (NR concentration 180 nM)
In short: as §1

[16] = test system: PXR:RXRa (NR concentration 270 nM, RXRa partner concentration 90 nM)
In short: as §1

[17] = test system: PXR homodimer (NR concentration 270 nM)
In short: as §1

[18] = test system: RARa homodimer (NR concentration 270 nM)
In short: as §1

[19] = test system: RARb:RXRa (NR concentration 270 nM, RXRa partner concentration 90 nM)
In short: as §1

| Sequence | PBM binding z-score [1] | PBM binding z-score [2] | PBM binding z-score [3] | PBM binding z-score [4] | PBM binding z-score [5] | PBM binding z-score [6] | PBM binding z-score [7] | PBM binding z-score [8] | PBM binding z-score [9] | PBM binding z-score [10] | PBM binding z-score [11] | PBM binding z-score [12] | PBM binding z-score [13] | PBM binding z-score [14] | PBM binding z-score [15] | PBM binding z-score [16] | PBM binding z-score [17] | PBM binding z-score [18] | PBM binding z-score [19] |
| --- | --- | --- | --- | --- | --- | --- | --- | --- | --- | --- | --- | --- | --- | --- | --- | --- | --- | --- | --- |
| AGTCAGAGTTCATCTAGGTAACGTAAGATATGCT | 6.74 | 5.36 | 4.78 | 3.63 | 1.48 | 4.64 | 4.23 | 4.21 | 1.67 | 3.42 | 0.73 | 2.55 | 1.05 | 0.893 | 1.46 | 5.25 | 9.2 | 1.13 | 4.3 |
| CCTACGGGGCCAAAGGTCATTGATTCCAATGCTC | 5.67 | 5.59 | 4.4 | 5.16 | 0.715 | 6.04 | 11 | 9.49 | 8.43 | 11.1 | 1.49 | 5.33 | -0.65 | -0.159 | 5.46 | 6.24 | 2.59 | 2.51 | 4.72 |
| ATCGAAAGGTCGACGAGTTGAGTATACACCGTTT | 3.68 | 3.25 | 0.0436 | 2.75 | 0.676 | 3.98 | 2.27 | 2.77 | 1.17 | 1.91 | 0.59 | 1.57 | 1.03 | 0.857 | 1.26 | 3.23 | 1.84 | 0.451 | 3.7 |
| GATCCAGGGTCAGCTAGAGGCCAGAGTATGGAAA | 4.42 | 2.62 | -0.925 | 2.36 | -1.4 | 4.38 | 3.24 | 3.15 | 0.349 | 1.66 | 0.393 | 1.96 | -0.6 | -0.817 | 1.89 | 3.27 | -0.25 | -0.417 | 4.24 |
| CCTAGTTGGCCAAGGTCACACACGCTATAGGTAC | 3.78 | 3.61 | 1.6 | 3.73 | 0.597 | 3.8 | 2.42 | 2.88 | 0.959 | 1.94 | 1.76 | 2.66 | 0.582 | 0.0264 | 2.66 | 3.85 | 1.93 | 1.5 | 3.8 |
| ATACCAAGGTTATCGTGAGGTCGTTGATACTAAC | 3.14 | 4.42 | 2.28 | 2.93 | 0.533 | 2.77 | 1.24 | 1.56 | 0.633 | 1.07 | 0.718 | 1.31 | 1.06 | 0.559 | 1.6 | 4.73 | 2.85 | 1.45 | 2.47 |
